Laboratory results: PubChem BioAssay (Tox21)
Where “and” joins values, the source holds several entries; their conditions need not be identical. Equal values may be shown once. Results filed as inconclusive are left out. Entries that show only a call come without a potency. More than one record can exist for a structure, and the calls need not agree. Calls of active or inactive are those of the source. The call rests on the fitted dose curve; in most records, active means well fitted curve in the direction sought with a large enough effect in the repeat runs; inconclusive means weak or mixed curves; inactive means no such curve, though single readings can be large; an effect the other way counts as inactive or inconclusive.

What was measured:
[1] = Caspase-3/7 induction in HepG2 cells by small molecules, qHTS assay (AID 1346978); further: nearly all actives have a fitted effect of over 15% in size
In short: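 Wild-type HepG2 cells, 2,000/well, settled 5 hr at 37 C and 5% CO2, then compound-treated for 17 hr; caspase-3/7 activity read by luminescent Caspase-Glo 3/7 after 30 min at room temperature.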

[2] = Caspase-3/7 induction in CHO-K1 cells by small molecules, qHTS cell viability counter screen (AID 1346979); further: nearly all actives have a fitted effect of over 35% in size; further: potency means the concentration at half of the fitted maximal effect
In short: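 Seeding: 1,500 CHO-K1 cells/well. Rest: 5hr, 37C. Treatment: compounds in DMSO, 16hr. Read: CellTiter-Fluor, 1hr, fluorescence.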

[3] = Caspase-3/7 induction in CHO-K1 cells by small molecules, qHTS assay (AID 1346980); further: nearly all actives have a fitted effect of over 15% in size
In short: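 Wild-type CHO-K1 cells exposed to compounds for 17hr at 37 C, 5% CO2. Caspase-3/7 activity then measured by Caspase-Glo 3/7 luminescence after 30min at room temperature.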

[4] = Caspase-3/7 induction in HepG2 cells by small molecules, qHTS cell viability counter screen (AID 1346981); further: series mostly up to about 92 µM; nearly all actives have a fitted effect of over 30% in size
In short: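 Multiplexed with the caspase-3/7 assay: HepG2 cells, 16 hr compound treatment, CellTiter-Fluor viability detection by fluorescence.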

[5] = target: Nuclear receptor subfamily 1 group I member 2 (Homo sapiens) (UniProt O75469); experiment: Human pregnane X receptor (PXR) small molecule agonists, qHTS assay (AID 1346982); further: nearly all actives have a fitted effect of over 35% in size; further: potency means the concentration at half of the fitted maximal effect
In short: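 We seeded PXR-Luc HepG2 cells in assay medium containing 5% charcoal-stripped FBS, added compounds 5 hr later, incubated 24 hr, and read luminescence with ONE-Glo reagent.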

[6] = target: Cytochrome P450 2D6 (Homo sapiens) (UniProt P10635); experiment: Cytochrome P450 Family 2 Subfamily D Member 6 (CYP2D6) small molecule antagonists: luciferase reporter qHTS assay (AID 1671196); further: nearly all actives have a fitted effect of over 50% in size; further: potency means the concentration at half of the fitted maximal effect
In short: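 Luminescence (RLU), read 20 min after detection reagent, indicated CYP2D6 conversion of proluciferin to luciferin during a 1 h NADPH-dependent reaction at room temperature.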

[7] = target: Cytochrome P450 2C19 (Homo sapiens) (UniProt P33261); experiment: Cytochrome P450 Family 2 Subfamily C Member 19 (CYP2C19) small molecule antagonists: luciferase reporter qHTS assay (AID 1671197); further: nearly all actives have a fitted effect of over 65% in size; further: potency means the concentration at half of the fitted maximal effect
In short: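 CYP2C19 P450-Glo, 1536-well qHTS. Cpd + enzyme/proluciferin substrate 10 min RT; + NADPH regen, 37C 1 h; stop with luciferin detection reagent, 20 min RT, luminescence (RLU). Pos ctrl ketoconazole.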

[8] = target: Cytochrome P450 1A2 (Homo sapiens) (UniProt P05177); experiment: Cytochrome P450 Family 1 Subfamily A Member 2 (CYP1A2) small molecule antagonists: luciferase reporter qHTS assay (AID 1671199); further: nearly all actives have a fitted effect of over 50% in size; further: potency means the concentration at half of the fitted maximal effect
In short: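 CYP1A2 turnover of a luminogenic substrate was quantified after 1 h with NADPH regeneration at room temperature. Furafylline served as positive control.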

[9] = target: Voltage-gated inwardly rectifying potassium channel KCNH2 (Homo sapiens) (UniProt Q12809); experiment: Human Ether-a-go-go-Related Gene (hERG) channel small molecule antagonists: fluorescence cell-based qHTS assay (AID 1671200); further: nearly all actives have a fitted effect of over 50% in size; further: potency means the concentration at half of the fitted maximal effect
In short: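 First, 1000 cells per well are seeded and cultured overnight at 37 C. Next, FluxOR II dye is loaded for 1 h at room temperature, protected from light. After 10 more minutes, stimulus is added and fluorescence is read.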

[10] = target: Cytochrome P450 3A4 (Homo sapiens) (UniProt P08684); experiment: Cytochrome P450 Family 3 Subfamily A Member 4 (CYP3A4) small molecule antagonists: luciferase reporter qHTS assay (AID 1671201); further: nearly all actives have a fitted effect of over 50% in size; further: potency means the concentration at half of the fitted maximal effect
In short: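 Enzyme and proluciferin substrate are mixed with test chemicals for 10 min, then NADPH regeneration system drives turnover for 1 h at room temperature. A detection reagent halts the reaction; luminescence after 20 min gives relative activity.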

[11] = target: Cytochrome P450 2C9 (Homo sapiens) (UniProt P11712); experiment: Cytochrome P450 Family 2 Subfamily C Member 9 (CYP2C9) small molecule antagonists: luciferase reporter qHTS assay (AID 1671198); further: nearly all actives have a fitted effect of over 50% in size; further: potency means the concentration at half of the fitted maximal effect
In short: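 P450-Glo proluciferin substrate with CYP2C9 enzyme; 10 min RT preincubation, then NADPH regeneration 1 h at 37C; luciferin detection reagent 20 min RT, luminescence in relative luminescence units.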

Chain of Cytochrome P450 2C19 (Homo sapiens) (P33261 whole entry, looked up): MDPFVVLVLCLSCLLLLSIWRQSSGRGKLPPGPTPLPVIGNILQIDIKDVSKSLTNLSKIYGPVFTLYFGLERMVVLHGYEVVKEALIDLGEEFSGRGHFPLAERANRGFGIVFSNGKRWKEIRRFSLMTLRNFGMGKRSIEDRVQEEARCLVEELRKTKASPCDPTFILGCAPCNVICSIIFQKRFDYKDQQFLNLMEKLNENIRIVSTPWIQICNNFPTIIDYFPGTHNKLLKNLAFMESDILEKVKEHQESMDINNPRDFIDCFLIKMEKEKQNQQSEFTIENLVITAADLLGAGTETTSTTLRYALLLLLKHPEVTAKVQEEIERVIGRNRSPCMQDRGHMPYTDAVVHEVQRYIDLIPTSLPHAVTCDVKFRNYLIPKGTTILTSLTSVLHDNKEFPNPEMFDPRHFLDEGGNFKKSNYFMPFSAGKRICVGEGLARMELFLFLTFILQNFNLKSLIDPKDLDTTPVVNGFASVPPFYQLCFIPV
Chain of Nuclear receptor subfamily 1 group I member 2 (Homo sapiens) (O75469 whole entry, looked up): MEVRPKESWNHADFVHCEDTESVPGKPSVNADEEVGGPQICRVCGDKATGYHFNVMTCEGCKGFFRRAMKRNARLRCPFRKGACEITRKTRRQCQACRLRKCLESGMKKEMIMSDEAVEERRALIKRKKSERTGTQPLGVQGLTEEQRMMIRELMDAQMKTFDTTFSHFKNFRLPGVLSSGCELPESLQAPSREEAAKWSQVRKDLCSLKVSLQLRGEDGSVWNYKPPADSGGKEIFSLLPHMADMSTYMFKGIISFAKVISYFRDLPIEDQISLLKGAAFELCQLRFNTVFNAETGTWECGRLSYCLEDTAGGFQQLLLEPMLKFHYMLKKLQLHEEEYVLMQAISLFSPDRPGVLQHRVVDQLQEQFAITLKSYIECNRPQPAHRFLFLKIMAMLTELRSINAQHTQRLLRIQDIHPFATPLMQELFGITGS
Chain of Voltage-gated inwardly rectifying potassium channel KCNH2 (Homo sapiens) (Q12809 whole entry, looked up): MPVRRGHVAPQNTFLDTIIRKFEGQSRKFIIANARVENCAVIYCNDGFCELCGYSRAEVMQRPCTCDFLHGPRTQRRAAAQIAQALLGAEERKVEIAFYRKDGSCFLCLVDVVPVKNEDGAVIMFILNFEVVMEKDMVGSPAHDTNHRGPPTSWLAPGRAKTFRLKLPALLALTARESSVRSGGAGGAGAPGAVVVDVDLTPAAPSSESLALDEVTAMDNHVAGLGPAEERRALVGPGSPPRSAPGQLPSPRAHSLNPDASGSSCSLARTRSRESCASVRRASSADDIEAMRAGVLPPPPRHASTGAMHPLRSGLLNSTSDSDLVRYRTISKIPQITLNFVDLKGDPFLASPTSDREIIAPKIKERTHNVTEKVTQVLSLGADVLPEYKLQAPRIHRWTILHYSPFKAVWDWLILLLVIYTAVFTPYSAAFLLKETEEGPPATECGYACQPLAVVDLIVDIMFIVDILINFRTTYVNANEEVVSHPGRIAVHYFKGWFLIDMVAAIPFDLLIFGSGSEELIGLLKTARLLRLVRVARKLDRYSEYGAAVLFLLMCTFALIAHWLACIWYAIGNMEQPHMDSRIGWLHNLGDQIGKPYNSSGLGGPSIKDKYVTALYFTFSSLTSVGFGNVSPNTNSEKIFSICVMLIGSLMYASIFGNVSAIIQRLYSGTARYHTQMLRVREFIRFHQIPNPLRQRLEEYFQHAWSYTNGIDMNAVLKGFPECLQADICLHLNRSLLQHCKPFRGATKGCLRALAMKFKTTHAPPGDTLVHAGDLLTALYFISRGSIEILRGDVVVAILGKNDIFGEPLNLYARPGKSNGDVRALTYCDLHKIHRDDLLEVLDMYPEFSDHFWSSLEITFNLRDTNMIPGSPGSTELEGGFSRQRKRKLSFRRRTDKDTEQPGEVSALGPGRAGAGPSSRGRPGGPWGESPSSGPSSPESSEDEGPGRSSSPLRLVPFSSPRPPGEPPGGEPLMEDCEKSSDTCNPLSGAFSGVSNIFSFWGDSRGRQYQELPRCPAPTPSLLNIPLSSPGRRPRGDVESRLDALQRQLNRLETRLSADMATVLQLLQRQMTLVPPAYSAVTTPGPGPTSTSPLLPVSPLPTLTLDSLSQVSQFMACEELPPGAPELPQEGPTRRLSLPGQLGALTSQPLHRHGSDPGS
Chain of Cytochrome P450 3A4 (Homo sapiens) (P08684 whole entry, looked up): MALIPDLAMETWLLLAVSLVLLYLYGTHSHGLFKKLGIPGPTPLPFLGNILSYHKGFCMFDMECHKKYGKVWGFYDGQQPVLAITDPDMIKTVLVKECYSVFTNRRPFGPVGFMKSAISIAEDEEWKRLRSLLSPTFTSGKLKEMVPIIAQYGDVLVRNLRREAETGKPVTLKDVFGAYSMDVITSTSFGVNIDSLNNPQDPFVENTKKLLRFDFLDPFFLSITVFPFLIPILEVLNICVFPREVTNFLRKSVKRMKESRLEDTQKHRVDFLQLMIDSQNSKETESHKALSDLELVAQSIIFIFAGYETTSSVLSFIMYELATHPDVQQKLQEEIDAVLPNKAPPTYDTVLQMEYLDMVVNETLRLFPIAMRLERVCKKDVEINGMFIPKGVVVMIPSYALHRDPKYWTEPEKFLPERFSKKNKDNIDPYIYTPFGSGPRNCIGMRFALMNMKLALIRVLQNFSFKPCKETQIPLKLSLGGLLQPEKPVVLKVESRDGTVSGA
Chain of Cytochrome P450 2D6 (Homo sapiens) (P10635 whole entry, looked up): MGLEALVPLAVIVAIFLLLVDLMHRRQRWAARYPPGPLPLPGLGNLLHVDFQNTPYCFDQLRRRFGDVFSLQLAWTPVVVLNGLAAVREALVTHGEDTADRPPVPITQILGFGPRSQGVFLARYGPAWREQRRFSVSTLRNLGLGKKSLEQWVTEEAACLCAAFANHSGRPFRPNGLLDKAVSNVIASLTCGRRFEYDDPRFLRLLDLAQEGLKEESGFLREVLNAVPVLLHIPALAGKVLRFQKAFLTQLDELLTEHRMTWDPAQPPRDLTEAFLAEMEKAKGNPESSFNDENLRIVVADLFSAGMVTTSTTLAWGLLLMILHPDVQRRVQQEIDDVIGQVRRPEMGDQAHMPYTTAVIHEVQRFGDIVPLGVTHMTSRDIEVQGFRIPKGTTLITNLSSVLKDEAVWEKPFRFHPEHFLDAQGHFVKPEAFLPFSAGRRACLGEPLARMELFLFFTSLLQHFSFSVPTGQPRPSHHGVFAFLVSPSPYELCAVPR
Chain of Cytochrome P450 1A2 (Homo sapiens) (P05177 whole entry, looked up): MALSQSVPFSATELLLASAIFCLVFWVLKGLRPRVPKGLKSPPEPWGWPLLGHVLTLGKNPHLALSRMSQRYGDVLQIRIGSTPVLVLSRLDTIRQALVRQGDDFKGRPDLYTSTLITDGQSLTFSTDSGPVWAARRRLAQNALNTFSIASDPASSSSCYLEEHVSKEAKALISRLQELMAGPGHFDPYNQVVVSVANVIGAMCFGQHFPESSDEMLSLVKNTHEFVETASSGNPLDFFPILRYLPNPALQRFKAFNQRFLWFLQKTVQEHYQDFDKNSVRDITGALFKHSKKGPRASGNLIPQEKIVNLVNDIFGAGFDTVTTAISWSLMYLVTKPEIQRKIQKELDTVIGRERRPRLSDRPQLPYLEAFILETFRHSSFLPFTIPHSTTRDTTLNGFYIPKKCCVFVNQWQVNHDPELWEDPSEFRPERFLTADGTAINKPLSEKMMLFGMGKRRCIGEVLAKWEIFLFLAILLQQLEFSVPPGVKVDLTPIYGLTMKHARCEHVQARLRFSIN
Chain of Cytochrome P450 2C9 (Homo sapiens) (P11712 whole entry, looked up): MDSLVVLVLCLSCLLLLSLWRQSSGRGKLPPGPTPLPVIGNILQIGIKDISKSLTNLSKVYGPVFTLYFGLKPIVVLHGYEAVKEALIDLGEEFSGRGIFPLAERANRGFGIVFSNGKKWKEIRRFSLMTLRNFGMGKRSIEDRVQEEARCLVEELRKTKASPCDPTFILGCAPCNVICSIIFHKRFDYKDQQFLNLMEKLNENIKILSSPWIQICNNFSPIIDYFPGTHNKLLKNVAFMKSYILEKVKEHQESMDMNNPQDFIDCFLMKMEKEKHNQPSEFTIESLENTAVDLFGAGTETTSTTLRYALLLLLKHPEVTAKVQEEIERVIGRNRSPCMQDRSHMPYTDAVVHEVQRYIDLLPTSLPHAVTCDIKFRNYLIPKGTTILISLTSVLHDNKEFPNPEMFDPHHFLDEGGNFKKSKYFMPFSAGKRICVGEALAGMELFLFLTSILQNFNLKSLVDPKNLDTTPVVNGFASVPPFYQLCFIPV

| Compound | Potency [1] | Potency [2] | outcome [3] | Potency [4] | Potency [5] | Potency [6] | Potency [7] | Potency [8] | Potency [9] | Potency [10] | Potency [11] |
| --- | --- | --- | --- | --- | --- | --- | --- | --- | --- | --- | --- |
| Cc1cccc(Nc2cc(Cl)nc(SCC(=O)O)n2)c1C | inactive | inactive | inactive | inactive | 61.1 µM (active) and inactive | inactive | inactive and 7.76 µM (active) | inactive | inactive | inactive | – |
| Cc1cccc2ccccc12 | inactive | inactive | inactive | inactive | inactive | inactive | inactive and 71 µM (active) | inactive | inactive | inactive | – |
| CCCCOCCOCCSC#N | inactive | inactive | inactive | inactive | 32.3 µM (active) and 26.8 µM (active) | inactive | 8.4 µM (active) and inactive | 6.67 µM (active) and 11.1 µM (active) | inactive | inactive | – |
| COC(=O)c1ccc(C=O)cc1 | inactive | inactive | inactive | inactive | inactive | inactive | 71 µM (active) and inactive | 42.3 µM (active) | inactive | inactive | – |
| O=c1c(-c2ccc(O)cc2)coc2cc(O)cc(O)c12 | inactive | 60.1 µM (active) and 48.6 µM (active) | inactive | inactive | 47.7 µM (active) and 30.6 µM (active) and 29.8 µM (active) | inactive | 55.5 µM (active) and 89.4 µM (active) | 19.7 µM (active) and 39.9 µM (active) | inactive | – | – |
| CN(C)Cc1cc(CN(C)C)c(O)c(CN(C)C)c1 | inactive | inactive | inactive | inactive | inactive | 79.6 µM (active) and inactive | inactive | inactive | inactive | inactive | – |
| Nc1cccc(N)c1 | inactive | inactive | inactive | inactive | 54.4 µM (active) and inactive | 39.8 µM (active) and 31.3 µM (active) and inactive | 56.3 µM (active) and 39.4 µM (active) | 63.2 µM (active) and 39.4 µM (active) and 31.7 µM (active) | inactive | – | 70.9 µM (active) |
| C=C(C)OC(C)=O | inactive | inactive | inactive | inactive | inactive | 13 µM (active) and inactive | inactive | inactive | inactive | inactive | inactive |
| CC(=O)/C=C/C1=C(C)CCCC1(C)C | inactive | inactive | inactive | inactive | 55.5 µM (active) and 17.2 µM (active) and 21.7 µM (active) | inactive | 40.7 µM (active) and 39.9 µM (active) and 71 µM (active) | inactive | inactive | 35.6 µM (active) | – |
| CN(C)C=O | inactive | inactive | inactive | inactive | inactive | inactive | inactive | inactive | inactive | inactive | inactive |
| CCCCOC(=O)CCCCCCCCC(=O)OCCCC | inactive | inactive | inactive | inactive | inactive | inactive | inactive | inactive | inactive | inactive | 28.3 µM (active) |
| COC(=O)C1CCC(C(=O)OC)CC1 (centres undefined) | inactive | inactive | inactive | inactive | inactive | inactive | inactive | inactive | inactive | inactive | – |
| O=C1OC(c2ccc(O)cc2)(c2ccc(O)cc2)c2ccccc21 | inactive | 30.4 µM (active) and inactive | inactive | inactive | 48.2 µM (active) and 27.3 µM (active) and 23.7 µM (active) | 71 µM (active) and inactive | 28.1 µM (active) and 17.8 µM (active) and 11 µM (active) | 56 µM (active) and inactive | inactive and 38.9 µM (active) | – | – |
| CC(C)Cc1ccc(C(C)C(=O)O)cc1 (centres undefined) | inactive | inactive | inactive | inactive | inactive | inactive | inactive | inactive | inactive | inactive | – |
| C1CNCCN1 | inactive | 44.6 µM (active) and inactive | inactive | inactive | inactive | 32.6 µM (active) and inactive and 2.03 µM (active) | 82 µM (active) and inactive and 72.1 µM (active) | 41.1 µM (active) and inactive | inactive | inactive | inactive |
| CC(C)(C)NCC(O)c1ccc(O)c(CO)c1 (centres undefined) | inactive | inactive | inactive | inactive | inactive | inactive | inactive | inactive | inactive | inactive | inactive |
| CC(=O)c1ccc(S(=O)(=O)NC(=O)NC2CCCCC2)cc1 | inactive | inactive | inactive | inactive | inactive | 31.6 µM (active) and inactive | inactive | inactive | inactive | inactive | 31.6 µM (active) and 31.7 µM (active) and 17.4 µM (active) |
